Source: PubChem (National Center for Advancing Translational Sciences (NCATS))
Hits are enriched below; roughly 7.1% of the tested compounds scored in any of these assays.
ELG1 genotox: genotoxicity induction in ELG1-luciferase HEK293T cells; HEK293T ELG1-luciferase reporter, luminescence, 16 h; Potency, µM (series often up to 46 µM), without a hit: top-dose activity change, positive = activation, hits mostly activators; actives 1.3% (n = 330,000); AID 504466; further: % of control where 0% means no effect; nearly all actives have a fitted effect of over 60% in size
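Step 1: seed 2,000 HEK293T ELG1-luciferase cells per well. Step 2: add compound or DMSO, incubate 16 hr at 37 °C. Step 3: ONE-Glo, 30 min at room temperature, read luminescence.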
MCF10A rereplic: DNA re-replication induction in MCF 10a cells | actives 2.9% (n = 350,000) | AID 624296 | Potency, µM (series often up to 46.1 µM), inactives show at the top dose activity, positive = re-replication, most hits filed as activators | MCF 10A DNA re-replication, Hoechst nuclear intensity, 48 h; further: % of control where 0% means no effect; nearly all actives have a fitted effect of over 50% in size
ELG1 repair inh: blocks ELG1-dependent DNA repair in HEK293T cells; Potency, µM (doses to about 46.1 µM), inactives show at the highest dose activity change, negative = inhibition, actives largely listed as inhibitors; actives 2.3% (n = 330,000); HEK293T ELG1-luciferase reporter, luminescence, 16 h; DNA damage induced by 5-fluorouridine; further: on the % scale 0 is the no-effect control and ±100 the full control effect; nearly all actives have a fitted effect of over 55% in size
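Quantitative HTS, concentration-response format. 2,000 cells/well co-treated with 5-fluorouridine and compound, 16 hr in 5% CO2 at 37 °C; ONE-Glo luminescence read after 30 min.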
SW480 rerep: inducers of DNA re-replication in SW480 colon cancer cells | SW480 DNA re-replication, Hoechst DNA content imaging, 48 h | Potency, µM (series often up to 46.1 µM), for the others: at the highest dose re-replication activation, actives largely listed as activators | actives 1.8% (n = 340,000) | AID 624297; further: % of control where 0% means no effect; nearly all actives have a fitted effect of over 55% in size
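SW480 cells exposed to compounds for 48 hr at 37 C, 5% CO2, then Hoechst-stained 40 min. Nuclear DNA content imaged by fluorescence scanning (405 nm excitation, 500-530 nm emission); re-replication scored as increased high-intensity nuclei.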
p53 reactivation: mutant p53 re-activation in reporter cells. H1299 p53-A138V BP100-luciferase reporter, luminescence, 24 h. Potency, µM (series often up to 92.2 µM), for the others: at the highest dose activity change, positive = activation, actives largely listed as activators. actives 0.063% (n = 320,000). AID 504706; further: % of control where 0% means no effect; nearly all actives have a fitted effect of over 45% in size
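p53-null H1299 cells stably carrying temperature-sensitive p53-A138V and a BP100-luciferase reporter were pinned with compounds (4-point, 1:5 series) and held 24 hrs at 37 deg C. Luminescence was read 10 min after detection reagent.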
A-T KAP1 phos: candidate therapy for ataxia-telangiectasia | F2112 A-T fibroblasts, KAP-1 phosphorylation AlphaLISA; neocarzinostatin DNA damage 30 min before lysis | Potency, µM (titrated, usually from 57.5 µM), for inactives: top-dose activation, most hits filed as activators | actives 0.19% (n = 320,000); further: % of control where 0% means no effect; nearly all actives have a fitted effect of over 45% in size
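ATM-like activity read as KAP-1 phosphorylation via AlphaLISA donor/acceptor antibody pairs after lysis and 6 hr at 25C. Cells were ATM-null patient fibroblasts (F2112, hTERT), dosed 60 min, then exposed to the DSB inducer NCS for 30 min.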
The depositor's hits bear a star; ? = inconclusive; . = no result given. The call rests on the fitted dose curve; in most records, active means well fitted curve in the direction sought with a large enough effect; inconclusive means small, poorly fitted or top-dose-only effect, or another doubt; inactive means no such curve, though single readings can be large; an effect the other way counts as inactive or inconclusive. Potency means the concentration at half of the fitted maximal effect.

SMILES	ELG1 genotox	MCF10A rereplic	ELG1 repair inh	SW480 rerep	p53 reactivation	A-T KAP1 phos
COc1ccc(OC)c(-c2cc(-c3cccnc3)nc(N)c2C#N)c1	16%	12µM*	?	6.5µM*	-3%	19%
CCOC(=O)c1cnc2c(OC)cccc2c1NCc1cccnc1	-4%	0%	-19%	-34%	-5%	-2%
COC(=O)C1C2CCCCC1C(=O)O2 (stereo unspecified)	.	0%	.	-2%	.	.
CCOC(=O)N1CCC(NC(=O)c2cc(C(=O)Nc3cccc(C(F)(F)F)c3)ccc2CO)CC1	-8%	16%	8.2µM*	?	1%	4%
CCOc1ccc2nc(NCCNC(=O)c3cc(OC)c(OC)c(OC)c3)c(C#N)cc2c1	-6%	23µM*	13µM*	6.5µM*	-2%	?
CCOc1ccc(/C=C2\SC(=S)N(CC(=O)Nc3ccccn3)C2=O)cc1	10%	?	?	?	15%	-2%
Cc1[nH]nc2cn[nH]c12	-15%	2%	13µM*	-17%	-6%	1%
Cc1ccc(NC(=S)N2CCN(S(=O)(=O)c3ccc(C)cc3)CC2)cc1	-6%	9%	-5%	14%	-1%	-1%
O=C(O)c1ccc(Cl)cc1Nc1nc2cc(Cl)ccc2o1	-16%	21µM*	?	5%	-2%	3%
Cc1ccsc1/C=N/Nc1nc2ccccc2s1	1.5µM*	0%	?	-3%	.	19%
CCN(CC(=O)Nc1ccc(NC(C)=O)cc1)C(=O)/C=C/c1ccco1	2%	3%	29%	-35%	11%	-2%
Cc1cccc(-n2ncc3c2CCCC3NC(=O)C2CCOCC2)c1C (stereo unspecified)	-9%	-13%	?	-5%	-5%	-4%
O=C(Cn1cc(SCc2ccc(F)cc2)c2ccccc21)N1CCOCC1	-2%	6%	-1%	-5%	28µM*	3%
NNC(=O)c1ccccc1OCCOc1ccccc1	-2%	-3%	1%	?	11%	-2%
CCOc1ccc2nc(N3CCOCC3)nc(C)c2c1	9.2µM*	?	?	?	?	?
O=C(Nc1cnn(Cc2ccc(Cl)cc2)c1)c1ccc([N+](=O)[O-])cc1	-7%	5%	21µM*	-3%	-1%	-8%
CCOC(=O)c1cc2ccc3ccccc3c2s1	?	15%	?	-2%	25µM*	?
Cn1c2ccccc2c2cc(/C=N/NC(=O)c3ccc(N)cc3)ccc21	-14%	?	?	?	-2%	6%
O=C(NNS(=O)(=O)c1ccc([N+](=O)[O-])cc1)C(=O)Nc1cccc(C(=O)O)c1	4%	?	23%	-15%	12%	-8%
COc1ccc(CNC(=O)c2c(C)nc3ccccn23)cc1	-7%	0%	13µM*	3%	7%	-1%
CN(C)c1ccc(NC(=O)CSc2nc3ccccc3c(=O)n2C2CCCCC2)cc1	2%	?	-25%	1%	21%	.
CCCC(=O)NC(NC(=S)Nc1ccc(S(N)(=O)=O)cc1)C(Cl)(Cl)Cl (stereo unspecified)	0%	-2%	-7%	2%	-5%	3%
CCCc1c(C)c2ccc(OCC(C)=O)cc2oc1=O	?	1%	?	2%	?	13%
CCN1CCC(O)(/C=C/c2ccc(C(C)C)cc2)C(C(=O)/C=C/c2ccc(C(C)C)cc2)C1 (stereo unspecified)	.	12µM*	.	?	.	.
Cc1ccc(NC(=S)N2CCC(c3ccccc3)C2)c(Cl)c1 (stereo unspecified)	2.3µM*	-4%	?	4%	25%	4%
SMILES	ELG1 genotox	MCF10A rereplic	ELG1 repair inh	SW480 rerep	p53 reactivation	A-T KAP1 phos
C[C@H](CO)N1C[C@H](C)[C@@H](CN(C)Cc2ccc(Cl)c(Cl)c2)Oc2c(NS(=O)(=O)c3cn(C)cn3)cccc2C1=O	0%	-36%	0%	9%	-9%	3%
C=CCOc1ccccc1CN1CCC(Oc2cc(C(=O)NC3CC3)ccc2OC)CC1	-5%	-4%	1%	-3%	4%	9%
Cc1ccc(C)c(NC(=O)CCC(=O)N/N=C/c2cc([N+](=O)[O-])ccc2O)c1	1%	?	13µM*	?	7%	-1%
O=C(Nc1cccnc1)c1ccc(-c2ccccc2)cc1	?	1%	?	?	6%	23%
O=C(Nn1c(C2CCCCC2)nc2ccccc2c1=O)c1ccc(Cl)c([N+](=O)[O-])c1	-5%	7.3µM*	0%	4%	11%	1%
CC(=O)C1=C(C)NC(SCC(=O)c2ccc(Cl)c(Cl)c2)=C(C#N)C1c1ccco1 (stereo unspecified)	-17%	2%	?	12µM*	1%	7%
COC(=O)c1cccc(N(CC(=O)NC2CCCC2)C(=O)CCC(=O)Nc2cc(C)on2)c1	-1%	3%	2%	-5%	4%	5%
C=CC[C@@H](CC(=O)N[C@@H](CO)Cc1ccccc1)C(=O)N[C@H](COC(=O)[C@@H](CC=C)CC(=O)OC(C)(C)C)Cc1c[nH]c2ccccc12	-7%	16µM*	21µM*	?	7%	-1%
COCCCNC(=O)/C(C#N)=C/c1c(N2CCN(c3ccccc3)CC2)nc2ccccn2c1=O	-6%	21µM*	?	9.2µM*	5%	-31%
C/C=C(\C)C(=O)OC1[C@H](OC(C)=O)C2(CO)C(CC1(C)C)C1=CCC3C4(C)CCC(O[C@@H]5O[C@H](C(=O)O)[C@@H](O[C@@H]6O[C@H](CO)[C@@H](O)[C@H](O)[C@H]6O)[C@H](O)[C@H]5O[C@H]5O[C@H](CO)[C@@H](O)[C@H](O)[C@H]5O)[C@](C)(CO)C4CCC3(C)[C@]1(C)C[C@H]2O (stereo partly specified)	.	6.5µM*	.	2%	.	.
O=C(Cc1ccccc1[N+](=O)[O-])OCC(=O)c1ccccc1Br	1%	12%	13%	-2%	8%	3%
COc1ccc(NC(=O)c2cccc(N3C(=O)C4C5C=CC(C6CC56)C4C3=O)c2)cc1 (stereo unspecified)	-23%	8%	23µM*	-8%	-15%	0%
COC(=O)c1c(C)[nH]c(C(=O)OCc2csc(CC(=O)Nc3ccccc3C)n2)c1C	0%	3%	8.2µM*	-3%	3%	17%
Cc1ccc(C(NC(=O)c2cccc(S(=O)(=O)N3CCN(C)CC3)c2)c2ccccc2)cc1 (stereo unspecified)	1%	?	15%	1%	-2%	4%
O=C(O)c1ccc(N=Nc2c(O)[nH]c3ccccc23)cc1	?	6%	?	23µM*	-7%	9%
